In PubChem BioAssay (Tox21):
A number with no mark means an inactive call. The source made the active and inactive calls. Calls follow the shape of the dose curve; as a rule, active = well fitted curve in the direction sought with a large enough effect in the repeat runs; inconclusive = weak or mixed curves; inactive = flat fitted curve, though single readings scatter.

assay: qHTS assay to test for compound auto fluorescence at 590 nm (red) in HepG2 cell free culture (AID 720684); details: cell-free medium autofluorescence, red 540/590 nm; series mostly up to 91.3 µM; fluorescence, % of Rose Bengal: at the top concentration
Text: U.S. Tox21 Program National Center for Advancing Translational Sciences [NCATS] NIH Chemical Genomics Center [NCGC] U.S. Environmental Protection Agency [EPA] National Institutes of Environmental Health Sciences [NIEHS] National Toxicology Program [NTP] U.S. Food and Drug Administration [FDA] Tox21 Assay Overview: Compound auto fluorescence often interferes with screening of the compound library against various biological targets and signaling pathways. Some of these compounds may have fluorophoric properties. Such properties may interfere with the assay outputs resulting in false positives and/or negatives. To decrease such complications and ensure the compound activities are relevant in terms of biological response, the Tox21 10K compound library was screened for auto fluorescence. From the fluorophores used as reporter signals in our screening assays, the auto fluorescence equivalencies of compounds against three fluorophores have been evaluated: Triamterene, Fluorescein and Rose Bengal sodium for blue, green and red fluorescence, respectively. The fluorescence intensities were measured using Excitation/Emission wavelengths at 405/460nm, 485/535nm and 540/590nm for blue, green and red labels, respectively. This assay includes the red fluorescence data.
Tox21 Assay Protocol Summary: 5 uL of culture medium (MEM containing 10% FBS) per well was dispensed into black wall/clear bottom 1536-well plates using a Multidrop Combi Dispenser (ThermoFisher Scientific, Waltham, MA). After 23 nL compound or DMSO vehicle was transferred into assay plate by a pintool work station (Kalypsys, San Diego, CA), fluorescence intensities in the assay plates were measured by an Envision (PerkinElmer, Shelton, CT) plate reader using three labels for measuring blue, green and red fluorescence at […] 460, 535 and 590nm respectively.
% is scaled to controls: 0 for no effect and ±100 for the full control effect.

| Structure (SMILES) | fluorescence, % of Rose Bengal | outcome |
| --- | --- | --- |
| O=C(Cn1ccnc1[N+](=O)[O-])NCCO | -0.146% [at 46 µM] |  |
| O=C(O)CCC(=O)C(=O)O |  | inactive |
| O=[N+]([O-])c1ccc(O/N=C/c2cc(Br)c(O)c(Br)c2)c([N+](=O)[O-])c1 | -0.179% |  |
| O=C1CCCCCCCCCCOCCCCO1 | 0.0187% |  |
| CN1CCCC(n2nc(Cc3ccc(Cl)cc3)c3ccccc3c2=O)CC1 (stereo not given) | -0.354% [at 46 µM] |  |
| CN1C[C@H](C(=O)N[C@]2(C)O[C@@]3(O)[C@@H]4CCCN4C(=O)[C@H](Cc4ccccc4)N3C2=O)C[C@@H]2c3cccc4[nH]cc(c34)C[C@H]21 | 0.0498% [at 46 µM] |  |
| CN1CCCC(CC2c3ccccc3Sc3ccccc32)C1 (stereo not given) | -0.0495% [at 18.6 µM] |  |
| CCOC(C)=O |  | inactive |
| C=C1CCC2CC1C2(C)C (stereo not given) | 0.158% |  |
| CC(C)Nc1cccnc1N1CCN(C(=O)c2cc3cc(NS(C)(=O)=O)ccc3[nH]2)CC1 | 0.051% [at 46 µM] |  |
| CCC(=O)OC | 0.0907% |  |
| O=C(/C=C/c1ccccc1)OCCc1ccccc1 | 0.064% |  |
| Cc1ccccc1N=C(N)Nc1ccccc1C | -0.123% |  |
| O=c1c(O)c(-c2ccc(O)cc2)oc2cc(O)cc(O)c12 |  | inactive |
| C[C@@H](O[C@H]1OCCN(Cc2n[nH]c(=O)[nH]2)[C@H]1c1ccc(F)cc1)c1cc(C(F)(F)F)cc(C(F)(F)F)c1 | -0.0128% [at 46 µM] |  |
| CCCC(C(=O)OCCN(CC)CC)(c1ccccc1)c1ccccc1 | 0.006% [at 46 µM] |  |
| O=C1C(=O)c2ccccc2C(O)=C1C1CCC(c2ccc(Cl)cc2)CC1 (stereo not given) | 0.0009% [at 18.6 µM] |  |
| CCCCOc1ccc(OCCCN2CCOCC2)cc1 | 0.461% [at 18.6 µM] |  |
| CC(CN(C)C)C(C)(O)Cc1ccc(Cl)cc1 (stereo not given) | -0.259% [at 46 µM] |  |
| C[C@@H](CN(C)C)CN1c2ccccc2Sc2ccccc21 | -0.209% [at 18.6 µM] |  |

| Structure (SMILES) | fluorescence, % of Rose Bengal | outcome |
| --- | --- | --- |
| CCOC(=O)c1ccccc1C(=C1C=C(Br)C(=O)C(Br)=C1)c1cc(Br)c(O)c(Br)c1 | -0.349% |  |
| c1ccc2sc(SN(C3CCCCC3)C3CCCCC3)nc2c1 | -0.0406% [at 95.7 µM] |  |
| c1ccc2c(c1)CCc1ccccc1N2 | -0.144% |  |
| CO[C@]1(NC(=O)CSC(F)F)C(=O)N2C(C(=O)O)=C(CSc3nnnn3CCO)CO[C@H]21 | -0.185% [at 46 µM] |  |
| CC(=O)[C@H]1[C@H](C#N)C[C@H]2[C@@H]3CC=C4C[C@@H](O)CC[C@]4(C)[C@H]3CC[C@@]21C | -0.0849% |  |
| CC(C)COCC(CN(Cc1ccccc1)c1ccccc1)N1CCCC1 (stereo not given) | 0.308% [at 46 µM] |  |
| O=C(O)C[C@H](NC(=O)OCc1ccccc1)C(=O)O | 0.115% |  |
| C[C@@]12CCC[C@H]1[C@@H]1CC[C@H]3C[C@@H](O)CC[C@]3(C)[C@H]1CC2 | 0.215% [at 46 µM] |  |
| CCOC(=O)c1ccc(I)cc1 | 0.0153% |  |
| O=C(CCc1ccc(O)cc1)c1c(O)cc(O)cc1O | -0.0055% [at 95.7 µM] |  |
| Cc1ccc(OC(=O)c2ccccc2O)cc1 | 0.156% |  |
| CN1C(C(=O)Nc2ccccn2)=C(O)c2sccc2S1(=O)=O | -0.0396% [at 18.6 µM] |  |
| NCCNCCO | -0.124% [at 95.7 µM] |  |
| CC(=O)OCC(=O)NCCCOc1cccc(CN2CCCCC2)c1 |  | inactive |
| Oc1cccc(Nc2ccccc2)c1 | 0.0295% [at 95.7 µM] |  |
| C[C@]1(Cn2ccnn2)[C@H](C(=O)O)N2C(=O)C[C@H]2S1(=O)=O | -0.329% [at 46 µM] |  |
| C(=C\c1ccccc1)/c1ccccc1 | 0.0371% [at 95.7 µM] |  |
| O=C1NCCN1CCO | 0.138% [at 95.7 µM] |  |
| CCC(C)COC(C)=O (stereo not given) | 0.012% |  |
| CC(=O)OCCN(CCOC(C)=O)c1ccc(N=Nc2ccc([N+](=O)[O-])cc2C#N)cc1 | -0.0248% |  |
